The panel holds about 83,000 compounds, 20% with a hit somewhere; the sample as a whole holds those more often.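 Negative percent growth values reflect cell death: -40 means 40% of the cells present at the start died, and -100 means all died.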 Unmarked numbers belong to inactive results. Active and inactive are the calls of the source. The calls were made as follows: active = growth percent below 10; inactive = the rest.

Some test systems named below: HCT-15 colon; HT29 colon; SNB-75 CNS; SNB-19 CNS; U251 CNS; PC-3 prostate; SK-MEL-5 melanoma; UACC-62 melanoma; LOX IMVI melanoma; SK-MEL-28 melanoma.
Experiment in all cases: NCI-60 one-dose screen, 48 h (100 = growth as untreated, 0 = no growth, -100 = all killed)
Details in all cases: 10 µM unless noted

As to `COc1cc2nc(Nc3ccc(F)cc3)nc(N)c2cc1OC`, the growth in the assay on HCT-15 colon was 94.7%; with HT29 colon it was 81%; with SNB-75 CNS, 103%; with SNB-19 CNS, 92.6%; in the assay on U251 CNS it was 94%; with PC-3 prostate, 84.1%. For the same molecule, the growth with SK-MEL-5 melanoma was 90.5%; in the assay on UACC-62 melanoma, 94%; with LOX IMVI melanoma, 101%; in the assay on SK-MEL-28 melanoma it was 105%.

Take `O=C1c2ccccc2C(=O)c2cc(Cn3cc[n+](Cc4ccc5ccccc5c4)c3)ccc21`: the growth with HCT-15 colon is 98.1%; in the assay with HT29 colon it was 73.1%; with SNB-75 CNS it was 62.8%; in the assay with SNB-19 CNS, 79.5%; with U251 CNS it was 85.8%; in the assay on PC-3 prostate, 38.8%. For the same molecule, the growth in the assay with SK-MEL-5 melanoma is 68.3%; with UACC-62 melanoma, 61.1%; with LOX IMVI melanoma it was 94.9%; in the assay with SK-MEL-28 melanoma, 94.5%.

For `CCOC(=O)C(=CNc1ccccc1[N+](=O)[O-])C(=O)OCC`, the growth in the assay on HCT-15 colon was 108%; in the assay with HT29 colon, 92.6%; with SNB-75 CNS, 97%; with SNB-19 CNS, 91.2%; in the assay on U251 CNS, 92.6%; in the assay with PC-3 prostate it was 95.7%. Besides, the growth with SK-MEL-5 melanoma is 86.4%; in the assay with UACC-62 melanoma it was 84.4%; in the assay with LOX IMVI melanoma it was 99.9%; in the assay on SK-MEL-28 melanoma it was 102%.

In the case of `O=C1Nc2ccccc2/C1=N/N=C/c1ccc(OC2OC(CO)C(O)C(O)C2O)cc1` (stereo not given), the growth is 105% in the assay with HCT-15 colon; 103% in the assay on HT29 colon; 96.8% in the assay with SNB-75 CNS; 100% with SNB-19 CNS; 106% with U251 CNS; 105% with PC-3 prostate. Also, the growth with SK-MEL-5 melanoma is 103%; in the assay with UACC-62 melanoma, 101%; in the assay on LOX IMVI melanoma, 101%; with SK-MEL-28 melanoma, 108%.

`Cc1nn(Cc2ccccc2)cc1C(=O)Nc1sc2c(c1C(N)=O)CCC(=O)C2`: the growth was 13.6% in the assay with HCT-15 colon; 13.1% in the assay with HT29 colon; 54.5% in the assay on SNB-75 CNS; 63% in the assay with SNB-19 CNS; 23.2% in the assay with U251 CNS; 15.6% with PC-3 prostate. The growth is 28.8% with SK-MEL-5 melanoma, 13.9% in the assay with UACC-62 melanoma, 17.2% in the assay on LOX IMVI melanoma and 29.8% in the assay with SK-MEL-28 melanoma.

As to `CCN(CC)CCCNC(=O)c1ccc(N)cc1O`, the growth with HCT-15 colon was 96.1%; with HT29 colon, 103%; in the assay on SNB-75 CNS, 113%; with SNB-19 CNS, 106%; with U251 CNS, 99%; in the assay with PC-3 prostate, 94.2%. Further, the growth in the assay on SK-MEL-5 melanoma is 95.4%; in the assay with UACC-62 melanoma it was 97.9%; with LOX IMVI melanoma it was 90.6%; in the assay with SK-MEL-28 melanoma it was 100%.

In the case of `O=S(=O)(Cc1ccccc1)c1nc2ccccc2s1`, the growth is 33.3% with HCT-15 colon; 25.6% with HT29 colon; 90% in the assay on SNB-75 CNS; 97.1% with SNB-19 CNS; 92.1% in the assay with U251 CNS; 79.5% with PC-3 prostate. For the same molecule, the growth is 67.4% in the assay with SK-MEL-5 melanoma, 71.1% with UACC-62 melanoma, 10.8% in the assay with LOX IMVI melanoma and 93.8% in the assay with SK-MEL-28 melanoma.

With `O=C1Nc2ccccc2/C1=N/N=C/c1c[nH]c2ccccc12`, the growth in the assay with HCT-15 colon was 72.2%; with HT29 colon, 80.8%; with SNB-75 CNS, 45.5%; in the assay on SNB-19 CNS, 88.1%; in the assay with U251 CNS, 73.6%; with PC-3 prostate it was 81.5%. Further, the growth in the assay on SK-MEL-5 melanoma was 76.8%; with UACC-62 melanoma, 38.4%; with LOX IMVI melanoma, 68.4%; with SK-MEL-28 melanoma, 96.3%.

Take `Cc1ccc(-n2nnc(C3=NCCc4c3[nH]c3ccc(Cl)cc43)c2C)cc1`: the growth in the assay with HCT-15 colon was 65.8%; in the assay with HT29 colon, 74.4%; in the assay on SNB-75 CNS, 103%; in the assay with SNB-19 CNS it was 83.3%; with U251 CNS it was 80%; in the assay with PC-3 prostate it was 62.1%. The growth with SK-MEL-5 melanoma is 79.1%; with UACC-62 melanoma, 30.5%; in the assay on LOX IMVI melanoma, 63%; in the assay on SK-MEL-28 melanoma, 100%.

Take `CCn1c(Sc2nnc(NC(=O)CSC(=S)N3CCCCC3)s2)nc2c1c(=O)n(C)c(=O)n2C`: the growth is 49% in the assay on HCT-15 colon; 41.3% with HT29 colon; 88.7% in the assay on SNB-75 CNS; 87.5% with SNB-19 CNS; 96.2% in the assay with U251 CNS; 79.2% with PC-3 prostate. Also, the growth with SK-MEL-5 melanoma was 85.4%; with UACC-62 melanoma it was 60.8%; in the assay on LOX IMVI melanoma, 81.5%; with SK-MEL-28 melanoma, 78.1%.

Consider `CN(C)CCOC(=O)Nc1ccc(Cl)cc1`, for which the growth with HCT-15 colon is 108%; with HT29 colon it was 82.7%; with SNB-75 CNS it was 96.3%; with SNB-19 CNS, 106%; in the assay on U251 CNS it was 101%; in the assay on PC-3 prostate, 65.4%. The growth is 99% in the assay on SK-MEL-5 melanoma, 97.2% with UACC-62 melanoma, 101% in the assay with LOX IMVI melanoma and 115% in the assay with SK-MEL-28 melanoma.

Take `COc1cc2c(cc1OC)-c1ccc3cc4c(cc3c1N(CCN1CCCC1)C2)OCO4`: the growth is 40.6% in the assay on HCT-15 colon; -51.2% (active) in the assay on HT29 colon; -3.1% (active) in the assay on SNB-75 CNS; -5.63% (active) with SNB-19 CNS; -55.7% (active) in the assay with U251 CNS; 2.3% (active) with PC-3 prostate. Besides, the growth in the assay on SK-MEL-5 melanoma was 26.4%; with UACC-62 melanoma it was 36.1%; in the assay with LOX IMVI melanoma it was -79% (active); in the assay on SK-MEL-28 melanoma, 77.2%.

For the origin of these results see PubChem BioAssay (NCI).
